This is a sample that favours compounds with a hit; in the whole collection about 5.1% have one here.
HEK293 cAMP ctrl: parental HEK293 cAMP activation (counter-screen); parental HEK293 CNG cAMP sensor, membrane potential fluorescence; Potency, µM (titrated, usually from 57.1 µM), actives largely listed as activators; AID 938; 2.5% of 73,000 active; further: nearly all actives have a fitted effect of over 55% in size
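Counterscreen for endogenous-receptor signalling: CNG-channel HEK 293 cells report cAMP rise by membrane depolarization. After 60 min dye equilibration with 100 uM RO 20-1724, compounds incubated 30 min before bottom-read fluorescence at 590 nm.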
TSHR agonist: activates the human thyroid stimulating hormone receptor. HEK293-CNG-TSHR cells (CNG channel as cAMP sensor), membrane potential dye, cAMP. P16473. Potency, µM (series often up to 57.1 µM), actives largely listed as activators. 0.48% of 73,000 active; active means well fitted activation curve with a large enough effect in the main read-out, with a control signal flat, not every such curve was filed as active; inconclusive means small, poorly fitted or top-dose-only effect, or a change in a side signal; inactive means no such curve, though single readings can be large or run the other way; reference of the percent scale not stated here;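 further: the control signal comes from parental cells without the receptor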
Target sequence (P16473 whole entry, looked up): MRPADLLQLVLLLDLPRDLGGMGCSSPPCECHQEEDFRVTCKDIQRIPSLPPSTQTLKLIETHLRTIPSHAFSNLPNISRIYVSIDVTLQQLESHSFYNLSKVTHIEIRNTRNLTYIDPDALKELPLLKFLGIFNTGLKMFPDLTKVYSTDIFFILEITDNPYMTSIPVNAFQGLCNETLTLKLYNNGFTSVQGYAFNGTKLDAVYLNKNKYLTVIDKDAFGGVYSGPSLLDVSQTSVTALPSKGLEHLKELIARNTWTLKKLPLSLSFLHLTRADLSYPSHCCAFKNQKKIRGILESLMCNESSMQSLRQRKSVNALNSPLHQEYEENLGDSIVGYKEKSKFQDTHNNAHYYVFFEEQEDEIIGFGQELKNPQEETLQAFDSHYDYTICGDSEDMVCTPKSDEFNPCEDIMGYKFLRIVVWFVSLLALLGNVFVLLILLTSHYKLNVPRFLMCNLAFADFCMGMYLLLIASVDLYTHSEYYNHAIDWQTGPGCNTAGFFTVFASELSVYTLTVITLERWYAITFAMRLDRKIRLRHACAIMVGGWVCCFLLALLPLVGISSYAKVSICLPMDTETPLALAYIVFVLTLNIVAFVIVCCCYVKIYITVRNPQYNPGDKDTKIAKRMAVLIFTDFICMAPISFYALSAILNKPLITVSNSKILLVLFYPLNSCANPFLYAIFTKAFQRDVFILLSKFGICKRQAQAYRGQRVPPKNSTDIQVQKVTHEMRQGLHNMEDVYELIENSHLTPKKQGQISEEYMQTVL
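cAMP rise detected as CNG-channel membrane depolarization by fluorescent dye (emission 590 nm), 30 min after compound, following 60 min dye loading containing 100 uM RO 20-1724 at room temperature. Cells: TSHR/CNG HEK 293, with parental CNG HEK 293 as control.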
Tau filament bind: binds recombinant human tau filaments. P10636. recombinant tau filaments, thioflavin S fluorescence, 15 h; filaments grown with octadecylsulfate alongside compound. Potency, µM (titrated, usually from 57.1 µM). 2% of 71,000 active. AID 596;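 further: actives lower thioflavin S fluorescence by blocking filaments or displacing dye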
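Tau 2 uM in ThS buffer dispensed; compound added; 60 uM ODS added (finals 1 uM tau, 30 uM ODS); 15 h 37 C; fluor ex450/em510.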
Hsp90 Hop PPI: changes Hsp90-Hop TPR2A binding signal, up or down; AlphaScreen TPR2A-His6 binding biotin-Hsp90 C-terminal peptide; Potency, µM (titrated, usually from 57 µM); 0.44% of 71,000 active; active means well fitted curve in either direction with a large enough effect; inconclusive means small, poorly fitted or top-dose-only effect, or another doubt
Pol III holo inh: inhibitors of bacterial DNA polymerase III holoenzyme. reconstituted DNA polymerase III holoenzyme replication, biochemical. Potency, µM (highest dose often 57.1 µM). 0.25% of 71,000 active. AID 603
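Reconstituted *E. coli* holoenzyme (0.35 nM Pol III, 1 nM beta, 154 nM SSB, 2 nM primase) was preincubated with compound for 15 min at RT. Synthesis on 1.4 nM ssM13Gori ran 35 min, then was stopped with PicoGreen/EDTA and read as dsDNA fluorescence.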
Large screens that a line does not name were inactive. Unless noted, the call rests on the fitted dose curve; in most records, active means well fitted curve in the direction sought with a large enough effect; inconclusive means small, poorly fitted or top-dose-only effect, or another doubt; inactive means no such curve, though single readings can be large; an effect the other way counts as inactive or inconclusive.

O=C(Nc1ccc(F)cc1)N(Cc1ccco1)Cc1cc2cc3c(cc2[nH]c1=O)OCO3	HEK293 cAMP ctrl 25µM, TSHR agonist inconclusive
Cc1ccc(-c2csc(=S)n2CC(=O)OCC(=O)NCc2ccco2)cc1	HEK293 cAMP ctrl 32µM, TSHR agonist inconclusive, Hsp90 Hop PPI inconclusive
COc1ccc(NC(=O)C2CCCN2S(=O)(=O)c2ccc3c(c2)CCC(=O)N3)c(OC)c1 (stereo not drawn)	Tau filament bind 25µM
C=CCn1c(=O)c(C(=O)NCCNCC)c(O)c2ccccc21	HEK293 cAMP ctrl 13µM, TSHR agonist inconclusive
O=C(CSc1nnc(-c2ccc(Cl)s2)o1)N1CCCc2ccccc21	HEK293 cAMP ctrl 4µM, TSHR agonist inconclusive
CC(C)(C)c1ccc(O)c(CN(Cc2cc(C(C)(C)C)ccc2O)c2ccccc2)c1	none
Cc1ccccc1Cn1cc(S(=O)(=O)CC(=O)N2CCCCC2)c2ccccc21	HEK293 cAMP ctrl 32µM, TSHR agonist inconclusive
C=CCOc1ccccc1/C=c1\sc2nc(=O)c(C)nn2c1=O	Tau filament bind 25µM
CCOC(=O)C1=C(C)NC(=O)NC1c1ccco1 (stereo not drawn)	none
Cc1ccc2nc(-c3ccc(N)cc3)sc2c1S(=O)(=O)O	Pol III holo inh inconclusive
CO/N=C\c1ccc(C(=O)N2[C@H](c3ccc(C)cc3)[C@@H](C)CC[C@H]2C(=O)OC)cc1	HEK293 cAMP ctrl 2µM, TSHR agonist inconclusive (no result: Tau filament bind, Hsp90 Hop PPI, Pol III holo inh)
C=CC(=O)OCCCC	TSHR agonist inconclusive
CS(=O)(=O)N1CCC2(CC1)CN(Cc1nccs1)C2	Tau filament bind inconclusive, Hsp90 Hop PPI inconclusive
O=C(c1ccccc1)N1CCN(c2ccc(NCc3ccc4c(c3)OCO4)cc2)CC1	Tau filament bind 32µM, Hsp90 Hop PPI inconclusive
CC(=O)N1CCC2(CCCN(C(=O)Nc3cccc(F)c3)C2)CC1	none
N#C/C(=C\c1ccc(O)c(O)c1)C(=O)NCCCNC(=O)/C(C#N)=C/c1ccc(O)c(O)c1	Hsp90 Hop PPI 2µM, Pol III holo inh 2.5µM
Cc1ccc2c(c1)N(C(=O)CSc1nncn1C)C(C)(C)c1ssc(=S)c1-2	Tau filament bind 16µM, Hsp90 Hop PPI inconclusive
CCCCNc1nc(C)nc2c1nc(-c1ccccc1)n2CC1CCCN1CC (stereo not drawn)	HEK293 cAMP ctrl 16µM, TSHR agonist inconclusive
Cc1ccc(Cn2c(=N)c(C(=O)NCc3ccco3)cc3c(=O)n4ccccc4nc32)cc1	TSHR agonist inconclusive, Tau filament bind 3.2µM
Cc1cccc(OCCSc2cc(C)nc(N)n2)c1	HEK293 cAMP ctrl 32µM, TSHR agonist inconclusive
O=S(=O)(Nc1ccc(N2CCOCC2)cc1)c1cccs1	Tau filament bind 16µM
CC(C)NC(=O)N1CC[C@@]2(CCCN(C(=O)c3cc(C(F)(F)F)cc(C(F)(F)F)c3)C2)C1	none
O=C(NCc1ccco1)c1cccc(NC(=O)c2ccccc2)c1	none
Cn1c(=O)oc2cc(S(=O)(=O)Nc3ccc4c(c3)OCO4)ccc21	Tau filament bind 20µM
CCC(C)(C)NC(=O)C(c1ccccc1F)N(Cc1ccco1)C(=O)Cn1nnc2ccccc21 (stereo not drawn)	HEK293 cAMP ctrl 16µM, TSHR agonist inconclusive
CN1CCN(Cc2nc3cccc4c3c([n+]2[O-])-c2ccccc2-4)CC1	none
CCN1CCCC1Cn1c(-c2ccccc2)nc2c(NC3CCCCC3)nc(C)nc21 (stereo not drawn)	HEK293 cAMP ctrl 20µM, TSHR agonist inconclusive
O=C1c2ccccc2C(Nc2ccc(Cl)cn2)N1c1ccccn1 (stereo not drawn)	HEK293 cAMP ctrl 16µM, TSHR agonist inconclusive
COc1ccc(C2C3=C(CCCC3=O)Nc3nc4ccccc4n32)cc1OC (stereo not drawn)	none
COc1ccc(NC(=O)N2CC[C@@]3(CCCN(C(=O)c4cccn4C)C3)C2)cc1	none
CCC(C)Nc1ccc(NC(C)CC)cc1 (stereo not drawn)	TSHR agonist inconclusive, Tau filament bind 16µM, Hsp90 Hop PPI inconclusive
COc1cccc(OC)c1C(=O)Nn1c(C2CCC2)nc2ccccc2c1=O	HEK293 cAMP ctrl 25µM, TSHR agonist inconclusive
Cc1cc(C)cc([N+](=O)[O-])c1	TSHR agonist inconclusive
O=C(c1cc2ncc(Br)cn2n1)N1CCN(C(=O)c2ccco2)CC1	Pol III holo inh 25µM
COc1ccc(/C=C/N(CCc2ccc(OC)c(OC)c2)C(=O)C(F)(F)F)cc1	none (no result: Tau filament bind, Hsp90 Hop PPI, Pol III holo inh)
Nc1c(C(=O)Nc2ccccc2)sc2nc(-c3ccco3)ccc12	Tau filament bind 2µM
Cc1ccc(S(=O)(=O)N2CCN(CCO)CC2)cc1-c1nnc2c3ccccc3c(C)nn12	TSHR agonist 16µM
C=C(C)C(O)/C=C/C=C/c1ccccc1 (stereo not drawn)	none (no result: Tau filament bind, Hsp90 Hop PPI, Pol III holo inh)
CCn1ncc(Br)c1C(=O)Nc1cc(C(=O)OC)ccc1C(=O)OC	HEK293 cAMP ctrl 13µM, TSHR agonist inconclusive
CCCC[C@@H]1C[C@H]1C(NC(=O)c1ccco1)c1ccccc1C(F)(F)F (stereo partly drawn)	HEK293 cAMP ctrl 32µM, TSHR agonist inconclusive
O=C(CS(=O)(=O)c1cn(Cc2cccc(F)c2)c2ccccc12)N1CCOCC1	none
Cc1ccc2c(C)nc(Nc3nc(CSc4nnnn4-c4ccccc4)cc(=O)[nH]3)nc2c1	Pol III holo inh 13µM
CSc1nc(NCc2ccco2)c2c3c(sc2n1)CN(C)CC3	HEK293 cAMP ctrl 25µM, TSHR agonist inconclusive
CCOCC(=O)Nc1cc(C(=O)OC)ccc1C(=O)OC	none
FC(F)(F)c1cc(CN2CCC3(CCNCC3)CC2)cc(C(F)(F)F)c1	Tau filament bind 13µM
Cc1cc(C)nc(Nc2ccc(N3CCCC3)cc2)n1	Tau filament bind 16µM, Hsp90 Hop PPI inconclusive
c1cc2c(cc1-c1cnc3n1CCC3)OCCO2	HEK293 cAMP ctrl 20µM, TSHR agonist inconclusive, Pol III holo inh inconclusive
O=C(c1ccc2c(c1)OCO2)N1CCCC(c2ccccc2)C1 (stereo not drawn)	HEK293 cAMP ctrl 10µM, TSHR agonist inconclusive
COc1ccccc1CN1CCCC2(CCN(C(=O)c3cccc(F)c3)CC2)C1	HEK293 cAMP ctrl inconclusive, TSHR agonist inconclusive
CN(C)c1ncc2nc(-c3cccs3)c(=O)n(CCc3ccccc3)c2n1	none
CCSc1nc2cc(C(=O)OC)ccc2c(=O)n1CC	HEK293 cAMP ctrl inconclusive, TSHR agonist inconclusive
CCOc1cc(-c2cc(-c3ccc(N)cc3)nc(N)c2C#N)ccc1O	Tau filament bind 32µM, Hsp90 Hop PPI inconclusive
COC(=O)c1cc2nc(-c3ccc(OC)cc3)cc(C(F)(F)F)n2n1	none
O=C(c1ccco1)N1CCC(c2nc(-c3ccc(F)cc3)no2)CC1	HEK293 cAMP ctrl 20µM, TSHR agonist inconclusive
Clc1ccc(-n2nnnc2-c2ccccc2)cc1Cl	HEK293 cAMP ctrl 25µM, TSHR agonist inconclusive
CC1(C)OC(C(O)(c2cccc3c2oc2ccccc23)c2cccc3c2oc2ccccc23)C(C(O)(c2cccc3c2oc2ccccc23)c2cccc3c2oc2ccccc23)O1 (stereo not drawn)	none (no result: Tau filament bind, Hsp90 Hop PPI, Pol III holo inh)
O=C(c1ccco1)N1CCCC(c2ccccc2)C1 (stereo not drawn)	none
O=C(Nc1cccc(F)c1)N1CCC2(CCNCC2)CC1	none
Cc1cc(NC(=O)CS(=O)(=O)c2cn(Cc3ccccc3Cl)c3ccccc23)no1	HEK293 cAMP ctrl 25µM, TSHR agonist inconclusive
COC(=O)c1ccccc1NC(=O)CC#N	none
